Results: PubChem BioAssay (EPA / NIEHS)
Activity calls are given as the source filed them. Rule for the calls: active = hit-call score of the fitted dose curve at least 0.9, where 1 is the maximum; inactive = score below 0.9.

How the values were obtained:
[1] = read-out: Vascular cell adhesion molecule 1 (VCAM1), VCAM1 (gene 7412); test: BSK_hDFCGF_VCAM1: BioMAP Diversity Plus: hDFCGF Assay for Vascular cell adhesion molecule 1 (VCAM1) Biomarker Activity (AID 2283065); conditions: primary human foreskin fibroblasts; actives raise or lower the signal;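 for AC50: VCAM-1 protein level quantified by ELISA after 24 h chemical exposure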
Outline: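 Human foreskin fibroblast primary cells, chemical exposure 24 h; VCAM-1 by ELISA; bidirectional fit, DMSO = negative control/baseline.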

[2] = read-out: Plasminogen activator inhibitor-1 (PAI1), SERPINE1 (gene 5054); test: BSK_hDFCGF_PAI1: BioMAP Diversity Plus: hDFCGF Assay for Plasminogen activator inhibitor-1 (PAI1) Biomarker Activity (AID 2283066); conditions: primary human foreskin fibroblasts; actives raise or lower the signal
Outline: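 PAI-1 levels in human dermal foreskin fibroblasts were quantified by ELISA 24 h after dosing, with gain or loss analysed against DMSO. Overt cytotoxicity was checked by sulforhodamine B total-protein staining in parallel cultures.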

[3] = read-out: Intercellular Adhesion Molecule 1 (ICAM1), ICAM1 (gene 3383); test: BSK_KF3CT_ICAM1: BioMAP Diversity Plus: KF3CT Assay for Intercellular Adhesion Molecule 1 (ICAM1) Biomarker Activity (AID 2283067); conditions: primary human keratinocytes with fibroblasts; actives raise or lower the signal
Outline: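 ICAM-1 levels are measured by ELISA 24 h after dosing a primary human co-culture of keratinocytes and foreskin fibroblasts. Activity in either direction is fitted relative to DMSO vehicle.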

[4] = read-out: Interleukin-1 alpha (IL1a), IL1A (gene 3552); test: BSK_KF3CT_IL1a: BioMAP Diversity Plus: KF3CT Assay for Interleukin-1 alpha (IL1a) Biomarker Activity (AID 2283070); conditions: primary human keratinocytes with fibroblasts; actives raise or lower the signal
Outline: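 Readout is IL-1a level by ELISA, compared bidirectionally with DMSO as baseline. Cells: human keratinocytes co-cultured with foreskin fibroblasts, harvested 24 h post-dose.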

[5] = read-out: TIMP metallopeptidase inhibitor 2 (TIMP2), TIMP2 (gene 7077); test: BSK_KF3CT_TIMP2: BioMAP Diversity Plus: KF3CT Assay for TIMP metallopeptidase inhibitor 2 (TIMP2) Biomarker Activity (AID 2283071); conditions: primary human keratinocytes with fibroblasts; actives raise or lower the signal
Outline: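 TIMP-2 measured by ELISA at 24 h in human keratinocyte/fibroblast primary co-cultures exposed to chemicals. Both increases and decreases were fitted against DMSO. Parallel cultures were stained with SRB for total protein as an overt-cytotoxicity check.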

[6] = read-out: Transforming growth factor beta 1 (TGFb1), TGFB1 (gene 7040); test: BSK_KF3CT_TGFb1: BioMAP Diversity Plus: KF3CT Assay for Transforming growth factor beta 1 (TGFb1) Biomarker Activity (AID 2283072); conditions: primary human keratinocytes with fibroblasts; actives raise or lower the signal
Outline: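 ELISA quantifies TGF-b1 at 24 h post-dose in a primary human skin co-culture of keratinocytes and fibroblasts, with gain or loss judged against DMSO. Parallel SRB total-protein staining flags overt cytotoxicity.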

[7] = read-out: C-C motif chemokine 2 (Homo sapiens) (UniProt P13500); test: BSK_KF3CT_MCP1: BioMAP Diversity Plus: KF3CT Assay for Monocyte Chemoattractant Protein 1 (MCP1/CCL2) Biomarker Activity (AID 2283073); conditions: primary human keratinocytes with fibroblasts; actives raise or lower the signal
Outline: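 ELISA readout of MCP-1 after 24 h chemical dosing of a human skin primary co-culture of keratinocytes and foreskin fibroblasts. Activity was fitted in both directions against DMSO.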

[8] = read-out: Matrix Metallopeptidase 9 (MMP9), MMP9 (gene 4318); test: BSK_KF3CT_MMP9: BioMAP Diversity Plus: KF3CT Assay for Matrix Metallopeptidase 9 (MMP9) Biomarker Activity (AID 2283074); conditions: primary human keratinocytes with fibroblasts; actives raise or lower the signal;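 for AC50: MMP9 protein level quantified by ELISA in the co-culture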
Outline: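 Values come from bidirectional fitting relative to DMSO of MMP-9 levels, which were measured by ELISA. Measurements were taken 24 h after chemical dosing of a keratinocyte and foreskin fibroblast co-culture.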

[9] = BSK_KF3CT_SRB: Viability Assessment in the BioMAP Diversity Plus: KF3CT Assay (AID 2283069); conditions: primary human keratinocytes with fibroblasts;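 note: read 24 h after compound addition; fitted for both signal gain and loss against DMSO baseline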
Outline: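 Overt cytotoxicity is assessed as total protein by sulforhodamine B staining in parallel human skin co-cultures at 24 h after dosing. DMSO serves as negative control and baseline.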

Measured: AC50

C=CCCCCCCCCC(=O)O
not listed: [9]
inactive: all other assays above

Clc1nc(Cl)c(Cl)c(Cl)c1Cl
not listed: [5]
inactive: all other assays above

CCOC(=O)CC(CC(=O)OCC)(OC(C)=O)C(=O)OCC
not listed: [9]
inactive: all other assays above

CC(C)=CCC/C(C)=C/CO
not listed: [5]
inactive: all other assays above

CCCC(=O)OCC
not listed: [5]
inactive: all other assays above

COc1ccc(/C=C/S(=O)(=O)NC(=O)c2ccc(C)cc2Cl)cc1
active: [4] 8.09 µM
not listed: [5]
inactive: all other assays above

On1ccccc1=S
active: [1] 0.479 µM | [2] 1.7 µM | [3] 10.4 µM | [9] 6.33 µM | [4] 10.2 µM | [6] 9.8 µM | [8] 8.53 µM

CC(C)c1cccc(C(C)C)c1N1C(=O)c2ccc(O)cc2C1=O
inactive: [3] | [7]
active: [1] 13.8 µM | [2] 22 µM | [4] 30.9 µM | [5] 29.2 µM | [6] 29.4 µM | [8] 23.2 µM

Nc1ccc(Nc2ccccc2)cc1
active: [1] 5.54 µM | [8] 3.97 µM
not listed: [5] | [9]
inactive: all other assays above

CCN(C(=O)c1cc(C)cc(OC[C@H](C)Nc2ccncc2)c1)C(C)C
not listed: [5] | [7] | [9]
inactive: all other assays above

CCCCC(CC)COC(=O)c1ccc(C(=O)OCC(CC)CCCC)cc1 (configuration not stated)
not listed: [9]
inactive: all other assays above

O=C(NS(=O)(=O)/C=C/c1ccccc1)c1ccc(F)cc1Cl
not listed: [5]
inactive: all other assays above
